# Assay results taken from PubChem BioAssay.
# The source made the active and inactive calls.
# Legend:
# [1] = test system: Human papillomavirus type 1a protein E7 (residues 44-93); experiment: HPV1a E7 fragment binders on microarrays, primary screen, biochemical, small-molecule microarray, residues 44-93, 635 nm fluorescence (AID 1108); conditions: small-molecule microarray binding, fluorescence 635 nm; higher = more signal;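 further: E7 fragment applied at 1 µg/mL in TBST for 1 h at 4 C; score combines spot fluorescence with its signal to noise ratio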
# [2] = modulators of HCV replicon luciferase signal, primary screen, HCV replication inhibitor project, Huh7 cells, luciferase reporter (AID 1109); conditions: 48 h, higher = more signal;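 further: huh7 hepatoma cells harbouring a luciferase neomycin HCV replicon reporter; luciferase luminescence as measure of HCV replicon replication; test concentration not given here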
# [3] = molecular target: Left-right determination factor 2 (Homo sapiens) (UniProt O00292); experiment: LEFTY2 binders on small-molecule microarrays, primary screen, biochemical, small-molecule microarray, 635 nm fluorescence scan (AID 1110); conditions: LEFTY2 binding, higher = more signal
# [4] = molecular target: Calmodulin-1 (Homo sapiens) (UniProt P0DP23); experiment: CALM1 binders on microarrays, EGTA buffer, profiling panel, biochemical, small-molecule microarray, Cy5-labelled CALM1 (AID 1111); conditions: Cy5-CALM1 binding fluorescence, higher = more signal;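 further: labelled calmodulin applied in Tris saline Tween buffer holding calcium plus EGTA and DTT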
# [5] = molecular target: Calmodulin-1 (Homo sapiens) (UniProt P0DP23); experiment: calcium-bound CALM1 binders on microarrays, profiling panel, artefact control for SMM control-protein annotation, biochemical, small-molecule microarray, Cy5-labelled CALM1, plus calcium (AID 1112); conditions: Cy5-CALM1 binding fluorescence, higher = more signal;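 further: score merges spot fluorescence with signal to noise from triplicate slides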
# [6] = small-molecule microarray binders of probe aWnt5a, primary screen, biochemical, biotinylated probe, 635/667 nm fluorescence (AID 1113); conditions: higher = more signal;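 further: score merges 667 nm fluorescence intensity with signal-to-noise per printed feature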
# [7] = small-molecule microarray binders of probe aShh, primary screen, biochemical, biotinylated probe, 635/667 nm fluorescence (AID 1114); conditions: higher = more signal;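 further: probe is biotin-labelled aShh protein from a stem cell growth factor screen; measures binding of labelled protein to compounds printed on the slide; score merges feature fluorescence at 667 nm with signal-to-noise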
# [8] = small-molecule microarray binders of probe aNog, primary screen, biochemical, biotinylated probe, 635/667 nm fluorescence (AID 1115); conditions: higher = more signal;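 further: probe is biotinylated aNog protein used at 0.15 µg/mL for 1 h at 4 C; z-score combines 667 nm fluorescence of each spot with its signal to noise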
# [9] = molecular target: Torsin-1A-interacting protein 1 (Homo sapiens) (UniProt Q5JTV8); experiment: LAP1 binders from COS7 cell lysate, primary screen, small-molecule microarray, 635/667 nm fluorescence (AID 1116); conditions: COS7-hLAP1 lysate binding, 635 nm fluorescence, higher = more signal
# [10] = molecular target: Alpha-bungarotoxin (Bungarus multicinctus) (UniProt P60615); experiment: alpha-bungarotoxin binders on microarray, profiling panel, artefact control for SMM control protein annotation, biochemical, small-molecule microarray, Alexa647 label, 635/667 nm fluorescence (AID 1117); conditions: alpha-BTX-A647 binding fluorescence, higher = more signal
# Albumin (Bos taurus) = Albumin (Bos taurus) (UniProt P02769); experiment: bovine serum albumin binders on microarray, profiling panel, artefact control for SMM control protein annotation, biochemical, small-molecule microarray, Alexa647 label, 635/667 nm fluorescence (AID 1118); conditions: BSA-A647 binding, fluorescence 635 nm, higher = more signal;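 further: score merges 667 nm emission intensity and signal-to-noise per printed compound spot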
# [11] = small-molecule microarray binders of probe aXIP, primary screen, biochemical, NeuroSMM set, 635/667 nm fluorescence (AID 1119); conditions: higher = more signal, called active from +8 up or from −8 down;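 further: probe is the protein aXip251-270 applied at 1 µg/mL to compound-printed slides; binding of probe to printed compounds measured as 667 nm fluorescence plus signal to noise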
# [12] = small-molecule binders of probe aNOTCH3, primary screen, biochemical, small-molecule microarray, 635/667 nm fluorescence (AID 1120); conditions: higher = more signal;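 further: probe is a biotin-tagged antibody raised against NOTCH3 rather than NOTCH3 protein; score merges spot fluorescence near 667 nm with spot signal to noise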
# [13] = small-molecule binders of probe aNOTCH2, primary screen, biochemical, small-molecule microarray, 635/667 nm fluorescence (AID 1121); conditions: higher = more signal;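 further: score merges feature fluorescence read at 667 nm with its signal to noise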
# [14] = molecular target: Carbonic anhydrase 2 (Homo sapiens) (UniProt P00918); experiment: CAII small-molecule binders, profiling panel, biochemical, small-molecule microarray, Alexa647-labelled CAII (AID 1122); conditions: CAII-A647 binding fluorescence, higher = more signal
# [15] = COS7 lysate on small-molecule microarray, probe aHis, 635 nm (AID 1123); conditions: COS7 cell lysate, fluorescence, higher = more signal;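 further: z-score combines 667nm fluorescence intensity with signal-to-noise per printed compound spot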
# [16] = compound binding in COS7 lysate, probe aLAP1, primary screen, cell lysate, small-molecule microarray (AID 1124); conditions: probe aLAP1, fluorescence, higher = more signal;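 further: lysate comes from COS7 cells expressing LAP1 and is applied at 0.3 µg/mL; score merges spot fluorescence near 667 nm with signal-to-noise over triplicate slides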
# Sam68 (KHDRBS1) = experiment: Sam68 small-molecule binders, primary screen, biochemical, small-molecule microarray, 635 nm fluorescence (AID 1125); conditions: small-molecule microarray binding, higher = more signal;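 further: score merges 667 nm channel intensity with signal to noise over triplicate slides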
# [17] = test system: Chordin-like protein 2 (CHRDL2); experiment: CHRDL2 small-molecule binders, primary screen, biochemical, small-molecule microarray, 635 nm fluorescence (AID 1126); conditions: small-molecule microarray binding, fluorescence 635 nm; higher = more signal;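 further: printed compound slides probed with Chrdl2 protein at 4 µg/mL for 1 h at 4 C; score merges 667 nm emission intensity with signal to noise over three replicate slides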
# [18] = molecular target: Concanavalin-A (Canavalia ensiformis) (UniProt P02866); experiment: ConA small-molecule binders, primary screen, artefact control for SMM control protein annotation, biochemical, small-molecule microarray, Alexa647 label, 635 nm (AID 1127); conditions: ConA-A647 binding fluorescence, higher = more signal;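 further: z combines 667 nm emission intensity with signal-to-noise across three replicate slides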
# Chain of Concanavalin-A (Canavalia ensiformis) (P02866 whole entry, looked up): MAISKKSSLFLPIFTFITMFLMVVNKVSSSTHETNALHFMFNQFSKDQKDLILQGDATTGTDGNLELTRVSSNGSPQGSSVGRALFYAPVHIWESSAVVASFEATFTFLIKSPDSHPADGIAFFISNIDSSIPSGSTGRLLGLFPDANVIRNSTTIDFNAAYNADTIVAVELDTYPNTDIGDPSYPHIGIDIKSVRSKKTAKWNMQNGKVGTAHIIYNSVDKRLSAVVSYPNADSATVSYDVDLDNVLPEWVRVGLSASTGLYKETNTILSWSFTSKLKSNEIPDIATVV
# Chain of Alpha-bungarotoxin (Bungarus multicinctus) (P60615 whole entry, looked up): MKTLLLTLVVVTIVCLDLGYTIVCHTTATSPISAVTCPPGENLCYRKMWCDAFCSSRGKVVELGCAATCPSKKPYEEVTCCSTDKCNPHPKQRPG
# Chain of Left-right determination factor 2 (Homo sapiens) (O00292 whole entry, looked up): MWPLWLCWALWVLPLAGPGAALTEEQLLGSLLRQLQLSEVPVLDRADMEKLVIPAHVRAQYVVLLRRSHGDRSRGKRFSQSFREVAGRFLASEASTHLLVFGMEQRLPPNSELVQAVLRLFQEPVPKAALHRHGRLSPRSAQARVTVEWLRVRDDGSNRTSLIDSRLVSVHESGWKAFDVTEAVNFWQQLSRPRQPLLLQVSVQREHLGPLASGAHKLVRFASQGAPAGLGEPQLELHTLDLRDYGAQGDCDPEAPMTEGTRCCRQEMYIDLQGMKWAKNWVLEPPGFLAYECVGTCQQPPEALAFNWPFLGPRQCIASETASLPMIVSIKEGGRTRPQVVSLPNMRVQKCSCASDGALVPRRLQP
# Chain of Torsin-1A-interacting protein 1 (Homo sapiens) (Q5JTV8 whole entry, looked up): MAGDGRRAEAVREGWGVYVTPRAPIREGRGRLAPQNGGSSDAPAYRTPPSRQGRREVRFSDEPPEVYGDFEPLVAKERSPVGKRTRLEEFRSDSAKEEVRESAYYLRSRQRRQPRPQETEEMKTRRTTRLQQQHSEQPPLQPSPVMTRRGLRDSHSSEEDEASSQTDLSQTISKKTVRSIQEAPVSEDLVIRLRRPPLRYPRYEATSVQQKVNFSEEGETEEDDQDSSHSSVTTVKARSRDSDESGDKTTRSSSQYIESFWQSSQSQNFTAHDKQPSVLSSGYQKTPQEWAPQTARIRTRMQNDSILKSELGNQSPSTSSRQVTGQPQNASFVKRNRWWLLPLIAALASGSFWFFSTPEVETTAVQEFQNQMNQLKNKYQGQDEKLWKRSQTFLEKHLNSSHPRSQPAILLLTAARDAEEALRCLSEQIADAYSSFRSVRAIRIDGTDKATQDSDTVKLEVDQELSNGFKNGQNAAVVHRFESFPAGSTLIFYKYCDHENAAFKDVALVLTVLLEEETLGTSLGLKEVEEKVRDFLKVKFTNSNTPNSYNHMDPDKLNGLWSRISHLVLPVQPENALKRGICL
# Chain of Albumin (Bos taurus) (P02769 whole entry, looked up): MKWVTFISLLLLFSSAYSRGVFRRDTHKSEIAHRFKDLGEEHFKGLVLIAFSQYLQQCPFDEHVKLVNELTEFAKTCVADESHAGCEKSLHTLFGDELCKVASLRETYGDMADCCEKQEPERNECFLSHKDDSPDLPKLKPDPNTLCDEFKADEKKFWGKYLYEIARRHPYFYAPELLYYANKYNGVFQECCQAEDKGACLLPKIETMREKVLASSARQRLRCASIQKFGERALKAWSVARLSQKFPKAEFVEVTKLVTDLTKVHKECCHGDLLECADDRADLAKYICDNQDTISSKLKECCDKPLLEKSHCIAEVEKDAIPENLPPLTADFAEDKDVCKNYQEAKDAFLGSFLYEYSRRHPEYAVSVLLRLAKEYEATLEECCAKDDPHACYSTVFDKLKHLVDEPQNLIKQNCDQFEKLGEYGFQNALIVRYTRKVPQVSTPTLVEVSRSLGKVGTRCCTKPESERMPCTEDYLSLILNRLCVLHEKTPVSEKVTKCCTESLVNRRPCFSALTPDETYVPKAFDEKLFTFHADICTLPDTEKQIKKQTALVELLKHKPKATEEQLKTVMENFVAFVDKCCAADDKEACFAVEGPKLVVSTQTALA
Compound,composite z-score [1],z-score [2],composite z-score [3],composite z-score [4],composite z-score [5],composite z-score [6],composite z-score [7],composite z-score [8],composite z-score [9],composite z-score [10],composite z-score (Albumin (Bos taurus)),composite Z-score [11],composite z-score [12],composite z-score [13],composite z-score [14],composite z-score [15],composite z-score [16],composite z-score (Sam68 (KHDRBS1)),composite z-score [17],composite z-score [18]
C=CCNC(=O)[C@@H]1[C@H]2C(=O)O[C@H](c3ccccc3)[C@H](c3ccccc3)N2[C@H](c2ccc(O)cc2)[C@@]12C(=O)N(C(=O)OCCOC)c1ccc(C#CC3(O)CCCCCC3)cc12,-1.18,-0.0817,-2.4,-0.901,-0.123,-0.221,-0.192,-0.343,-1.28,-1.42,-0.632,-0.245 (inactive),-0.416,-0.153,-0.742,-0.642,-0.547,-0.669,-2.57,-0.533
O=C1O[C@H](c2ccccc2)[C@H](c2ccccc2)N2[C@H]1[C@@H](C(=O)O)[C@]1(C(=O)Nc3ccc(C#CC4=CCCCC4)cc31)[C@H]2c1ccc(O)cc1,1.33,-0.955,0.658,-0.461,-0.283,-0.0792,0.0284,-0.213,0.499,-0.188,0.562,0.235 (inactive),0.0445,-0.105,0.627,1.51,0.384,0.712,0.285,0.997
CC1CC/C=C\[C@H]2OC34C=CCN(c5ccc(Cl)cc5)C(=O)[C@H]3N(CCCCCO)C(=O)[C@]4(C)C2C(=O)O1 (stereo not given in full),-0.826,0.315,-2.19,-0.471,0.432,-0.247,-0.0626,-0.163,-0.614,-1.16,-1.08,-0.0503 (inactive),-0.288,-0.117,-0.482,-0.779,-0.3,-0.682,-1.67,-1.03
CCOC(=O)C[C@H]1[C@H](OC(=O)c2cc3ccccc3oc2=O)[C@@H](NC(=O)c2ccc(-c3ccccc3)cc2)c2cc(OCCCO)ccc2N1C(=O)c1ccccc1,1.4,-0.659,1.16,0.536,-0.15,-0.0203,0.199,0.161,0.959,0.727,0.551,-0.0549 (inactive),0.242,-0.0971,0.274,0.716,-0.0433,1.32,0.475,0.858
COC(=O)[C@@]1(Cc2ccc(F)cc2)[C@H]2c3cc(C(=O)N4CCCC4)n(CCc4ccc(O)c(O)c4)c3C[C@H]2CN1C(=O)c1ccccc1,-0.369,-1.79,-0.772,0.765,0.694,0.752,2.04,2.27,0.661,-0.125,0.601,0.41 (inactive),1.26,0.89,0.83,1.83,0.543,-1.03,-0.113,-0.697
CN(C)CCCNC(=O)[C@@]1(C)c2ccccc2C(=O)N(Cc2ccccc2)[C@H]1c1ccc(CO)cc1,-0.775,-1.94,-0.157,-1.06,-1.12,0.0026,-0.138,-0.33,-0.281,-0.358,-1.05,-0.194 (inactive),-0.264,-0.236,0.704,-0.358,-0.39,-0.0419,-0.19,-0.371
O=C1NC(=O)C2C1C=CC(C(O)c1c(F)cccc1Cl)N2Nc1ccc(Cl)cc1Cl (stereo not given),0.635,-0.133,-0.536,2.33,1.01,0.0923,0.0782,1.42,2.71,2.76,1.04,0.122 (inactive),0.525,0.232,0.599,3.11,1.12,0.79,-0.879,0.44
COC(=O)c1c2oc(c1C(=O)OC)C(=O)N(C)Cc1cn(nn1)C[C@H](Cc1ccccc1)NC(=O)N[C@H](CO)CC2,-1.07,-1.18,-0.683,-0.633,-0.197,-0.246,-0.154,-0.299,-0.641,-0.277,-0.56,-0.2 (inactive),-0.155,-0.18,-0.41,-0.69,-0.161,-0.947,-0.516,-1.17
COCCOC(=O)N1C(=O)[C@@]2(c3cc(C#CC4=CCCCC4)ccc31)[C@H](c1ccc(OCCO)cc1)N1[C@H](c3ccccc3)[C@H](c3ccccc3)OC(=O)[C@H]1[C@@H]2C(=O)NC[C@H](O)c1ccccc1,1.33,-1.88,0.958,0.868,0.458,-0.0297,0.107,0.802,1.06,1.19,-0.298,0.193 (inactive),0.164,0.0629,0.326,1.22,0.875,1.31,1.41,1.12
COc1cccc(/C=C/C=O)c1,0.105,-0.56,0.402,0.0577,-0.363,0.185,0.218,-0.354,0.185,-0.124,0.865,-0.245 (inactive),0.147,0.142,-0.124,0.155,-0.12,-0.146,0.552,-0.52
